{"source": "PubChem BioAssay AID686978", "about": "(National Center for Advancing Translational Sciences (NCATS), 2013)", "note": "Screen size: about 420,000 compounds; about 64,000 (15%) were called active. Inconclusive results (about 27%) are left out. The list is a sample of the results. Values without a mark were called inactive. The call rests on the fitted dose curve; in most records, active means well fitted inhibition curve with a large enough effect; inconclusive means small, poorly fitted or top-dose-only effect; inactive means flat fitted curve, though single readings scatter. On the % scale 0 is the no-effect control and ±100 the full control effect; potency means the concentration at half of the fitted maximal effect.", "data": [{"experiment": "qHTS for Inhibitors of human tyrosyl-DNA phosphodiesterase 1 (TDP1): qHTS in cells in absence of CPT; further: nearly all actives have a fitted effect of over 55% in size", "conditions": "DT40 Tdp1-/- hTDP1 cells, no CPT, ATP luminescence, 48 h; activity change, negative = growth inhibition: at 46.2 µM (top of the series)", "description": "Human tyrosyl-DNA phosphodiesterase 1 (TDP1) is a novel repair gene, and we propose to use it as a new target for anticancer drug development. TDP1 is not an essential protein, but under treatment with topoisomerase I poison (camptothecin: CPT), TDP1 works as a critical factor for cell survival. To directly identify novel TDP1 inhibitors active in a cellular environment, we have knocked-out the Tdp1 gene in chicken DT40 cells (Tdp1-/-) and generated a complemented counterpart cells that contains a stable transfection of the human TDP1 gene (Tdp1-/-;hTDP1 cells). For the primary screen, Tdp1-/-;hTDP1 cells will be exposed to small molecules in the presence or absence of CPT, and their growth kinetics will be evaluated after 48 hours by measuring ATP activity. […] The hit compounds will then be evaluated in the presence or absence of CPT using Tdp1-/- cells. […] In tertiary assays, biochemical gel-based assays will be used to assess whether the hit compounds specifically target TDP1.\nTo this end, we have screened this cell line against the MLSMR in two primary screens. In one screen we add CPT and in the other we screen in the absence of CPT; this AID represents the screen where CPT was absent.\nNIH Chemical Genomics Center [NCGC]\nNIH Molecular Libraries Probe Centers Network [MLPCN]\nAssay Submitter (PI): Yves Pommier, NCI\nDT40-hTDP1 cells without 20 nM Camptothecin (add 20 microL of DMSO in 1 L of cell culture medium) were dispensed at 400 cells/5microL/well in tissue culture treated 1536-well white wall/solid bottom assay plates (Greiner Bio-One North America, NC, U.S.A.) using a Multidrop Combi 8 channel dispenser (Thermo Fisher, Waltham, MA, USA). 23 nL compounds and controls were transferred using the pin tool (Kalypsys, San Diego, CA, USA) to the assay plates. The assay plates were then incubated at 37 masculineC for a minimum 48 hr. Three microL of Cell Titer Glo solution was added to the plates and incubated at RT in dark for 30 min. Luminescence was read using ViewLux (Perkin Elmer) with 1 sec exposure slow speed, high gain and 2x binning.", "units": {"activity change, negative = growth inhibition": "%"}, "values": [{"compound": "N#C/C(=C\\c1cccc(F)c1)c1nc(-c2cc3c(ccc4ccccc43)oc2=O)cs1", "activity change, negative = growth inhibition": -10}, {"compound": "CCSc1ccccc1C(=O)NCc1ccc(OC)cc1", "activity change, negative = growth inhibition": -8.91}, {"compound": "CC1C(=O)Nc2ccccc2N1C(=O)c1c(F)cccc1F", "note": "(configuration not stated)", "activity change, negative = growth inhibition": -18.1}, {"compound": "CC1CCN(C(=O)Cn2nnnc2CN2CCOCC2)CC1", "activity change, negative = growth inhibition": 6.65}, {"compound": "CC1OC2C(OC1C)N(S(C)(=O)=O)CCN2S(C)(=O)=O", "note": "(configuration not stated)", "activity change, negative = growth inhibition": -1.96}, {"compound": "COc1ccc(CNC(=O)COCc2cc(-c3cccs3)on2)cc1OC", "Potency": "23.1 µM (active)"}, {"compound": "CC(=O)Oc1cccc(N2C(=O)CC(Nc3ccc(N4CCOCC4)cc3)C2=O)c1", "note": "(configuration not stated)", "activity change, negative = growth inhibition": 2.95}, {"compound": "CCC1CCC/C1=N\\NC(=O)c1ccc(Cl)cc1", "note": "(configuration not stated)", "activity change, negative = growth inhibition": -9.86}, {"compound": "COC(=O)c1scc(S(=O)(=O)C(C)(C)C)c1-n1cccc1", "activity change, negative = growth inhibition": -14.6}, {"compound": "COC(=O)c1ccc(S(=O)(=O)N(CCO)Cc2ccccc2)n1C", "activity change, negative = growth inhibition": -7.81}, {"compound": "O=C(c1ccc(C(F)(F)F)cc1)N1CCC(c2nc(-c3ccc(S(=O)(=O)N4CCCC4)cc3)no2)CC1", "Potency": "18.4 µM (active)"}, {"compound": "CN(C)c1nc2n(c(=O)n1)CCO2", "activity change, negative = growth inhibition": -3.42}, {"compound": "CCc1ccc(-c2nn(-c3ccccc3)cc2CSC(=N)N)cc1", "Potency": "23.1 µM (active)"}, {"compound": "O=C(NCCc1ccc(Cl)cc1)c1ccc2c(c1)N(Cc1ccc(F)cc1)C(=O)CS2", "Potency": "29.1 µM (active)"}, {"compound": "COc1cc(OC)cc(C(=O)Nc2ccc(-c3nc4ccccc4o3)c(O)c2)c1", "Potency": "16.4 µM (active)"}, {"compound": "CC(=O)c1ccc2c(ccc3ccccc32)c1", "activity change, negative = growth inhibition": -26.8}, {"compound": "CCC(=O)Nc1cccc(NC(=O)CSc2nnc(-c3ccc(NS(C)(=O)=O)cc3)n2C)c1", "activity change, negative = growth inhibition": -6.48}, {"compound": "Cc1noc(C)c1CSCC(=O)Nc1ccc(Br)cc1Cl", "Potency": "10.3 µM (active)"}, {"compound": "CCN(CC)CCn1cnc2c1c(=O)n(CCOC(=O)c1cc(OC)c(OC)c(OC)c1)c(=O)n2C", "activity change, negative = growth inhibition": 0.412}, {"compound": "Cc1csc(NC(=O)CSc2nc(=O)n(CCCN(C)C)c3c2CCC3)n1", "activity change, negative = growth inhibition": 4.86}, {"compound": "Cc1ccc(S(=O)(=O)NCCC(c2ccccc2)c2ccccc2)cc1C(=O)O", "activity change, negative = growth inhibition": -15.3}, {"compound": "Cc1ccc(NS(=O)(=O)c2cccs2)cc1S(=O)(=O)N1CCCCCC1", "activity change, negative = growth inhibition": -28.3}, {"compound": "O=C(NOCc1ccccc1)c1cccc([N+](=O)[O-])c1", "activity change, negative = growth inhibition": -4.33}, {"compound": "COc1cc(OC)c(N(C)C(=O)c2cc3c(=O)oc4ccccc4c3s2)cc1Cl", "activity change, negative = growth inhibition": -0.861}, {"compound": "O=C(c1ccc2c(c1)OCO2)N1CCN(C(=O)c2ccco2)CC1", "activity change, negative = growth inhibition": 2.81}, {"compound": "O=C(COC(=O)c1ccc(O)cc1)Nc1nccs1", "activity change, negative = growth inhibition": -0.707}, {"compound": "CCC1=NN(C(=O)Cc2ccc([N+](=O)[O-])cc2)C(O)(c2ccc(Br)cc2)C1", "note": "(configuration not stated)", "activity change, negative = growth inhibition": -5.88}, {"compound": "COc1ccc(Br)cc1S(=O)(=O)N1CCN=C1C", "activity change, negative = growth inhibition": -23.6}, {"compound": "Cc1ccc2nc(-c3ccncc3)cc(C(=O)Nc3ccc4c(c3)OCCO4)c2c1", "Potency": "10.3 µM (active)"}, {"compound": "O=C(NNc1nc(N2CCCC2)nc(N2CCCC2)n1)c1ccccc1", "activity change, negative = growth inhibition": 3.31}, {"compound": "O=C(NNS(=O)(=O)c1ccc(Cl)cc1)C1CCN(Cc2ccccc2)CC1", "activity change, negative = growth inhibition": -15.1}, {"compound": "OC(COc1ccccc1)Cn1cc(Br)cn1", "note": "(configuration not stated)", "activity change, negative = growth inhibition": 24}, {"compound": "CN(Cc1ccccc1F)C(=O)C(Cc1ccccc1)NC(=O)c1ccccc1", "note": "(configuration not stated)", "Potency": "16.4 µM (active)"}, {"compound": "O=c1[nH]c(-c2cccs2)nc2ccccc12", "activity change, negative = growth inhibition": -14.4}, {"compound": "Cc1ccc2nc(C)c3c(c2c1)N(c1ccccc1)CC3", "Potency": "13 µM (active)"}, {"compound": "CCOCCCN(C)C1CCN(C(=O)c2oc3ccccc3c2NC(=O)Cc2cccc([N+](=O)[O-])c2)CC1", "activity change, negative = growth inhibition": -13.7}, {"compound": "COc1cccc(CNC(=O)CN2C(=O)CCc3cc(S(=O)(=O)N4CCOCC4)ccc32)c1", "activity change, negative = growth inhibition": -0.508}, {"compound": "CC(C)Oc1ccc(/C=N/NC(=O)c2nnn(-c3nonc3N)c2CN(C)C2CCCCC2)cc1", "activity change, negative = growth inhibition": -11.7}, {"compound": "Cc1cc(CNC(=O)C2CCC(=O)N(CCc3ccc(Cl)cc3)C2)no1", "note": "(configuration not stated)", "activity change, negative = growth inhibition": -5.14}, {"compound": "COc1ccc(C(=O)NC(C)Cn2nc(C)cc2C)cc1OC1CCN(C(C)=O)CC1", "note": "(configuration not stated)", "activity change, negative = growth inhibition": -0.393}, {"compound": "N#CC1(NC(=O)COC(=O)Cc2n[nH]c(=O)c3ccccc23)CCCCC1", "activity change, negative = growth inhibition": 1.42}, {"compound": "COc1cc(CCC(=O)OCC(=O)Nc2cccc(S(N)(=O)=O)c2)cc(OC)c1OC", "activity change, negative = growth inhibition": -0.764}, {"compound": "CCOC(=O)CSc1nncc2ccc(OC)c(OC)c12", "activity change, negative = growth inhibition": -14.7}, {"compound": "COc1ccc(NC(=O)CC2C(=O)NC3CCCCC3N2C(=O)c2ccc(F)cc2)cc1", "note": "(configuration not stated)", "activity change, negative = growth inhibition": -19.5}, {"compound": "CC(=O)OCC(C)n1c(=O)c2ccccc2n1C(C)=O", "note": "(configuration not stated)", "activity change, negative = growth inhibition": -18.2}, {"compound": "COCCOC(=O)C1=C(C)NC(=O)CC1c1cc2c(cc1Br)OCO2", "note": "(configuration not stated)", "activity change, negative = growth inhibition": -12.9}, {"compound": "CC(C)(C)S(=O)(=O)c1ccccc1-c1noc(-c2ccccc2)c1C(N)=O", "activity change, negative = growth inhibition": 4.59}, {"compound": "Cc1ccc(C2(C)NC(=O)N(CC(=O)N3CC(=O)Nc4ccccc43)C2=O)cc1", "note": "(configuration not stated)", "activity change, negative = growth inhibition": -4.34}, {"compound": "COC(=O)Cc1ccc(OCC(=O)Nc2ccc(OC(F)(F)F)cc2)cc1", "activity change, negative = growth inhibition": 0.899}, {"compound": "Cc1noc(C)c1COc1ccccc1C(=O)N(C)CC(=O)Nc1cccc(F)c1", "activity change, negative = growth inhibition": -19.2}, {"compound": "CCCCCCn1cc(C(=O)O)c(=O)c2cc(F)c(N3CCCCC3)cc21", "activity change, negative = growth inhibition": 1.32}, {"compound": "COc1ccc(NC(=O)C(c2ccncc2)n2c(=O)c(-c3cc4ccccc4[nH]3)nc3ccccc32)cc1", "note": "(configuration not stated)", "Potency": "18.4 µM (active)"}]}]}
